Data taken from PubChem BioAssay AID624138 (Broad Institute, 2012).
Hit rate of the full screen: of about 17,000 compounds, about 35 (0.2%) were called active.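 How the source made its calls: active means compounds whose four printed spots each show fluorescence over background unusually high for their array block, chance value under 7%; inactive means the rest.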 Many of the other results were omitted from the sample, so actives are more common in it than they were.

Molecular target: Signal transducer and activator of transcription 3 (Homo sapiens) (UniProt P40763)
Assay: small molecules binding His-tagged STAT3 – biochemical, small molecule microarray, single point, set 2, primary screen (AID 624138)
Settings: anti-His fluorescence

Signal transducer and activator of transcription 3 (Homo sapiens), sequence (P40763 whole entry, looked up): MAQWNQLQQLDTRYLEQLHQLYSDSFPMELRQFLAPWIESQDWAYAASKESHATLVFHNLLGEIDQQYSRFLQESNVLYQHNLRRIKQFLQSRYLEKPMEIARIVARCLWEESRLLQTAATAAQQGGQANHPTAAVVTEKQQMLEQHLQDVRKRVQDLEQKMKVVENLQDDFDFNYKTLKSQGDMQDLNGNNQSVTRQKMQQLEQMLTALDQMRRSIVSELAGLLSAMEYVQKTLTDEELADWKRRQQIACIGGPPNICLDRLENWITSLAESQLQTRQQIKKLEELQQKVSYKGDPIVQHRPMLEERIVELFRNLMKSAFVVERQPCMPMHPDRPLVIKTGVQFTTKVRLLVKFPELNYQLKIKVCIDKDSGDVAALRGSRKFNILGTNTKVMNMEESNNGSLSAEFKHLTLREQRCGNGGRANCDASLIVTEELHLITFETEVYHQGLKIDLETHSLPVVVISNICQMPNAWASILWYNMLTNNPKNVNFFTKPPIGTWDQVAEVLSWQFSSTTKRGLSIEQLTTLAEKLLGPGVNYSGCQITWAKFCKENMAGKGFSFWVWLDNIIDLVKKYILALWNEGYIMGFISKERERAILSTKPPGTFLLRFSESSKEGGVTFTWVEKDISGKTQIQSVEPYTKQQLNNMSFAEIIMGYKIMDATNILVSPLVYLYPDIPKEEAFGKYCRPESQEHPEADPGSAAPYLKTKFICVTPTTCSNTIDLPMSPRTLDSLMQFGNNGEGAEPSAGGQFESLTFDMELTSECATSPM

| Compound | outcome |
| --- | --- |
| C[C@H](CO)N1C[C@H](C)[C@@H](CN(C)S(=O)(=O)c2cn(C)cn2)Oc2ccc(NS(=O)(=O)c3cn(C)cn3)cc2C1=O | inactive |
| C=CCNC(=O)[C@H]1[C@@H]2C(=O)O[C@@H](c3ccccc3)[C@@H](c3ccccc3)N2[C@@H](c2ccccc2OCCO)[C@]12C(=O)N(C(=O)OCCOC)c1ccc(C#Cc3ccc(OC)cc3)cc12 | inactive |
| Cc1noc(C)c1NC(=O)Nc1ccc2c(c1)CC(=O)N([C@H](C)CO)C[C@H](C)[C@H](CN(C)C(=O)NC(C)C)O2 | inactive |
| O=[N+]([O-])c1ccc(NCCNS(=O)(=O)c2ccc(Br)cc2)c(C(F)(F)F)c1 | inactive |
| C[C@@H]1CN([C@@H](C)CO)C(=O)c2cc(N(C)C)ccc2O[C@@H](C)CCCCO[C@H]1CN(C)C(=O)CCCN(C)C | inactive |
| OCc1nc2ccccc2n1CCOc1cccc(Cl)c1 | inactive |
| O=C1C[C@@](C(=O)NCC(F)(F)F)(c2ccc([N+](=O)[O-])cc2)[C@@H](c2ccc(CO)cc2I)N1C1CCCCC1 | inactive |
| C[C@@H]1CN([C@H](C)CO)C(=O)Cc2cc(NC(=O)CCN3CCOCC3)ccc2O[C@H]1CN(C)Cc1ccncc1 | inactive |
| CC(C)C(NS(=O)(=O)c1ccc(-c2ccc(Br)cc2)cc1)C(=O)O (stereo unspecified) | inactive |
| COC(=O)C1=C[C@H](O[C@@H]2O[C@H](CO)[C@@H](O)[C@H](O)[C@H]2O)C[C@H]2[C@]3(C)C[C@@H](c4ccoc4)OC(=O)[C@H]3CC[C@@]12C | inactive |
| C[C@H]1CN([C@@H](C)CO)C(=O)Cc2cc(NC(=O)C3CC3)ccc2O[C@@H]1CN(C)S(=O)(=O)c1cccs1 | inactive |
| CC(C)(C)[C@H]1C=C(C(=O)NCc2ccccc2)O[C@@H](OCc2ccc(CO)cc2)C1 | inactive |
| C[C@@H]1CN([C@H](C)CO)C(=O)Cc2cc(NC(=O)NC3CCCCC3)ccc2O[C@H]1CN(C)S(=O)(=O)c1ccc(Cl)cc1 | inactive |
| CCOC(=O)c1c(CN2CCOCC2)nc2c3ccccc3ccn12 | inactive |
| C[C@@H]1CN([C@H](C)CO)C(=O)CCCn2cc(nn2)CO[C@H]1CN(C)S(=O)(=O)c1ccc(Oc2ccccc2)nc1 | inactive |
| O=C(NCc1ccco1)c1nc2ncccn2n1 | inactive |
| C[C@H]1CN([C@@H](C)CO)C(=O)Cc2cc(NC(=O)Nc3ccc4c(c3)OCO4)ccc2O[C@H]1CN(C)CC1CC1 | inactive |
| O=C(NC1CC1)C1=C[C@H](c2coc3ccccc3c2=O)C[C@H](OCCCCO)O1 | inactive |
| COc1ccc(S(=O)(=O)N2CCN(c3ccccn3)CC2)cc1N(C)S(=O)(=O)c1ccccc1 | inactive |
| CC(C)NC(=O)Nc1ccc2c(c1)C(=O)N([C@H](C)CO)C[C@H](C)[C@@H](CN(C)C(=O)CCCN(C)C)OCCCC[C@@H](C)O2 | inactive |
| CC1(C)CC[C@@]2(C(=O)O)C(C1)C1=CCC3[C@@]4(C)CC[C@H](O)C(C)(C)C4CC[C@@]3(C)[C@]1(C)C[C@H]2O (stereo partly specified) | inactive |
| C[C@@H]1CCCCO[C@@H](CN(C)Cc2ccncc2)[C@H](C)CN([C@@H](C)CO)C(=O)c2cc(N(C)C)ccc2O1 | inactive |
| C[C@H]1CCCCO[C@H](CN(C)Cc2ccccc2)[C@@H](C)CN([C@@H](C)CO)C(=O)c2cc(NS(C)(=O)=O)ccc2O1 | inactive |

| Compound | outcome |
| --- | --- |
| C[C@@H]1CN([C@H](C)CO)C(=O)c2cc(NC(=O)Nc3ccccc3)ccc2O[C@@H]1CN(C)Cc1ccc(Cl)c(Cl)c1 | inactive |
| CC(=O)OC[C@H]1O[C@@H](Oc2c(-c3ccc(O)c(O)c3)oc3cc(O)cc(O)c3c2=O)[C@H](O)[C@@H](O)[C@@H]1O | inactive |
| O=C(CCc1nc(-c2ccccc2Cl)no1)Nc1ccc(Cl)c(Cl)c1 | inactive |
| Cc1ccc(C(=O)C2C(=O)C(=O)N(Cc3cccnc3)C2c2ccc(Cl)c(Cl)c2)o1 (stereo unspecified) | inactive |
| CC(C)NC(=O)Nc1ccc2c(c1)C(=O)N([C@H](C)CO)C[C@H](C)[C@H](CN(C)Cc1ccc(C(=O)O)cc1)OCCCC[C@@H](C)O2 | inactive |
| CC(C)NC(=O)N(C)C[C@H]1OCCCC[C@@H](C)Oc2ccc(NC(=O)Nc3cccc4ccccc34)cc2C(=O)N([C@H](C)CO)C[C@@H]1C | inactive |
| C[C@H](CO)N1C[C@H](C)[C@H](CN(C)C(=O)Nc2ccccc2)Oc2ccc(NC(=O)CCN3CCOCC3)cc2CC1=O | inactive |
| COc1ccc(-c2cnc3c(-c4ccsc4)cnn3c2)cc1 | inactive |
| COc1ccc(CCN2C(=O)[C@@]3(Cc4ccccc42)c2ccccc2C(=O)N(Cc2ccccc2C(F)(F)F)[C@H]3c2ccc(CO)cc2)cc1 | inactive |
| C[C@H](CO)N1C[C@H](C)[C@H](CN(C)C(=O)CCC(F)(F)F)OCCCC[C@H](C)Oc2ccc(NS(C)(=O)=O)cc2C1=O | active |
| COc1ccc(NC(=S)NCc2cc(C)n(C)n2)cc1OC | inactive |
| CO[C@H]1C(=O)c2c(O)c(CC=C(C)C)c(O)c(CC=C(C)C)c2O[C@@H]1c1ccc(O)cc1 | inactive |
| COc1cccc(-c2cc(C(F)(F)F)n3nc(C(=O)NCc4ccccn4)cc3n2)c1 | inactive |
| Oc1ccc(-c2c(-c3ccccc3)nn3c(C(F)(F)F)cc(C(F)(F)F)nc23)cc1 | inactive |
| C[C@H](CO)N1C[C@H](C)[C@@H](CN(C)Cc2ccncc2)Oc2ccc(NC(=O)Nc3ccccc3)cc2C1=O | inactive |
| CNC[C@@H]1Oc2ccc(NC(=O)Nc3ccc4c(c3)OCO4)cc2C(=O)N([C@H](C)CO)C[C@@H]1C | inactive |
| COc1ccc(OC)c(NC(=O)c2cnn(-c3ccccc3Cl)c2NC(=O)c2ccco2)c1 | inactive |
| COC(=O)C(C)N(C(=O)c1ccccc1[N+](=O)[O-])c1c(C)cccc1C (stereo unspecified) | inactive |
| C[C@@H]1CCCCO[C@H](CN(C)C(=O)Nc2ccc3c(c2)OCO3)[C@@H](C)CN([C@@H](C)CO)C(=O)c2cc(NC(=O)CCC(F)(F)F)ccc2O1 | inactive |
| C[C@@H]1CN([C@@H](C)CO)C(=O)c2cc(NS(C)(=O)=O)ccc2O[C@@H]1CN(C)C | inactive |
| C[C@@H]1CN([C@H](C)CO)C(=O)c2cc(NC(=O)Nc3ccccc3)ccc2O[C@@H](C)CCCCO[C@@H]1CN(C)Cc1ccncc1 | inactive |
| COc1cc(O)cc(C)c1C(=O)OC1C(CO)OC(n2ccc(=O)[nH]c2=O)C1OC(C)=O (stereo unspecified) | inactive |
| CCc1cc2c(=O)n(-c3ccccc3)c(SCC(=O)O)nc2s1 | inactive |
